From ChEMBL document CHEMBL3988442, “University of Dundee, Small-Polar-MMV Screening Library” (2021)
Screen size: about 48,000 compounds; about 13,000 (27%) showed an effect of 50% or more. The list shows a part of the results.

test system: Wolbachia pipientis; test: Anti-Wolbachia Cell-Based Screen; assay type: functional; set-up: scale not given: in the data most compounds retested in dose-response had high values; details: 5 µM

| Structure (SMILES) | Percent Effect [%] |
| --- | --- |
| Cl.Cl.Cn1cc(C(=O)NCc2cncc3c2CCN(c2ccccn2)C3)cn1 | 91.67 |
| CCN(C)S(=O)(=O)NCC(O)c1cc2ccccc2s1 (stereo unspecified) | -28.91 |
| COCCN1CC2(CCCN(Cc3cc(=O)c(OC)co3)C2)CCC1=O (stereo unspecified) | 3.181 |
| NC1CCCCN(Cc2cc(C3CCCCC3)no2)C1 (stereo unspecified) | 4.436 |
| CN[C@@H](CO)C(=O)NCc1cc2n(n1)CCCN(C1CCCCC1)C2 | 120.8 |
| Nc1cc(-c2nccnc2N2CCCC2)c2cc[nH]c2n1 | 67.22 |
| O=C(O)[C@@H]1CN(Cc2ccc3nsnc3c2)C[C@H]1c1cccnc1 | -24.04 |
| Cc1noc(CCCNS(=O)(=O)N2CCCC2c2ccco2)n1 (stereo unspecified) | -11.05 |
| CCOCC(=O)N1CCC[C@]2(C[C@@H](OCc3ccncc3)CO2)C1 | 2.897 |
| Cc1cc(C)n(CC2CN(CC(=O)NC3CCCCC3)CCO2)n1 (stereo unspecified) | 116.8 |
| CN1CCCN(c2ncnc(N3CCOCC3)c2N)CC1 | 103.9 |
| CN1CCC(Cc2noc(CC3CC3)n2)CC1 | 7.965 |
| CCN1CC2(CC1=O)CN(C(=O)COC)CCN(S(C)(=O)=O)C2 (stereo unspecified) | -10.66 |
| CC(=O)N1[C@H](Cn2cncn2)C[C@@H]2CN(CC3CC3)CC[C@@H]21.O=C(O)C(F)(F)F | -0.2509 |
| O=C(COC[C@@H]1CC[C@H]2[C@H](CCN2Cc2ccco2)O1)N1CCCC1 | 94.38 |
| O=C(CCc1cccc(F)c1F)N1CCN(Cc2ccco2)CC1 | 9.986 |
| COc1ncccc1NC(=O)C1CCN(S(C)(=O)=O)CC1 | 9.079 |
| CNC(=O)CN1CCC(NC(=O)CC(C)CCc2ccccc2)CC1 (stereo unspecified) | 1.042 |
| Clc1cccc(CNC2CCN(CCc3ccncc3)CC2)c1 | -6.723 |
| CC(C)SCC(=O)N1Cc2cnc(-c3ccccc3)nc2C1 | 3.989 |
| CC(C)COCCC(=O)NS(=O)(=O)c1ccc(Cl)s1 | 13.2 |
| CCc1nccn1CCC(=O)N1C[C@H]2CC[C@@H]1CN(C(=O)N(C)C)C2 | -6.839 |
| CC(C)N1CCO[C@H]2CN(C(=O)c3ccoc3)C[C@H]21.O=C(O)C(F)(F)F | -10.4 |
| O=C1CCC2(CCOC2)CN1CCCOc1cccnc1 (stereo unspecified) | 36.56 |
| Cc1cnn(CCC(=O)N2CCCC(c3noc(C)n3)C2)c1 (stereo unspecified) | 105 |
| Cc1ccc(C(=O)Nc2ccc(N3CCCC3)cn2)cc1C | -19.47 |

| Structure (SMILES) | Percent Effect [%] |
| --- | --- |
| CC(C)(CNc1ccccc1S(=O)(=O)C(F)F)N1CCOCC1 | 14.98 |
| Cc1cnn(CC2CCCCN2C(=O)c2ccc3[nH]nnc3c2)c1 (stereo unspecified) | -1.412 |
| CCc1cc(NCc2cc3n(n2)CCCN(S(C)(=O)=O)C3)nc(C)n1 | 3.028 |
| CSC(C)C(=O)N1CCCN(Cc2cnn(C(C)C)c2)CC1 (stereo unspecified) | -3.847 |
| CN1CCN(c2ncccn2)CC(C(=O)N(C)C)C1 (stereo unspecified) | 92.05 |
| CCC(C)NC(=O)CS(=O)(=O)Cc1cc(C)ccc1C (stereo unspecified) | -1.911 |
| CCCS(=O)(=O)N1Cc2nccn2CC(Cn2cncn2)C1 (stereo unspecified) | 104.9 |
| COCCCNc1c(-c2ccc(Cl)cc2)c(=O)c1=O | 75.4 |
| CCN(CC)C(=O)c1cc(Br)cc(S(=O)(=O)N2CCOCC2)c1F | -12.93 |
| Cc1cc(N2CCN(Cc3ccccc3)CC(O)C2)nc(N)n1 (stereo unspecified) | 4.027 |
| COc1ncc(-c2c(C#N)c(N)nc3c2CCc2[nH]ccc2-3)cn1 | -13.65 |
| O=C(O)C(F)(F)F.O=C(O)C(F)(F)F.c1coc(CN2CCCC3(COCCN(Cc4c[nH]nn4)C3)C2)c1 (stereo unspecified) | -3.131 |
| Cc1noc(CCCC(=O)NCC(c2ccco2)N2CCCC2)n1 (stereo unspecified) | 1.423 |
| Cc1ccc(S(N)(=O)=O)cc1C(=O)N1C[C@@H](CN(C)C)[C@@H](CO)C1 | 4.643 |
| CC(Cc1ccco1)NC(=O)CCn1cccn1 (stereo unspecified) | -2.22 |
| O=C(O)C(F)(F)F.O=S(=O)(c1cccs1)N1CC[C@H]2[C@H]1CCN2CC1CC1 | -12.79 |
| CS(=O)(=O)NC1CCCN(C(=O)Nc2cccnc2)C1 (stereo unspecified) | 122.7 |
| COCCN(C)C[C@@H]1CCC[C@@H]2CN(c3ncccn3)C[C@@H]21.O=C(O)C(F)(F)F | -1.943 |
| Cc1cnn(CC2CN(CCCS(C)(=O)=O)CCO2)c1 (stereo unspecified) | -24.88 |
| Cc1ncsc1-c1nnc(C2CCN(Cc3ccccc3F)CC2)o1 | 106.9 |
| Cc1cc(N(C)Cc2ccsc2)n2nc(C)c(C)c2n1 | -6.917 |
| CCC[C@@H]1CN(Cc2ccc(C(F)(F)F)nc2)C[C@H]1NS(C)(=O)=O | -0.637 |
| O=C1CCC2(CCCN(c3ncc(F)cn3)CC2)N1CC1CC1 (stereo unspecified) | -5.991 |
| COCC(=O)N1CCCN(Cc2cc(O)c3ccccc3n2)CC1 | -35.6 |
| CCOCC1CN(C(=O)COc2ccccc2)Cc2cn(C)nc21 (stereo unspecified) | -5.674 |
